Source: PubChem BioAssay
Shown are actives, neighbours in structure and some others; about 0.53% of the full set was active somewhere.
Vif-APOBEC3F blk – inhibitors of Vif-A3F interaction. HeLa A3F-eYFP + Vif (tagged APOBEC3F with the HIV-1 protein that degrades it), YFP fluorescence increase. Potency, µM (highest dose often 46.1 µM). 0.2% of 390,000 active; further: nearly all actives have a fitted effect of over 65% in size
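HeLa cells stably expressing A3F-eYFP plus Vif, plated and incubated overnight at 37 deg C, then exposed to compounds overnight at 37 deg C. Blocked degradation read as raised yellow fluorescence (Ex 488/Em 500-530).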
PKM2 act – increases activity of human pyruvate kinase M2. purified PKM2, Kinase-Glo ATP luminescence, activation; response scale: 0% is enzyme alone, no compound. Potency, µM (titrated, usually from 57.5 µM), hits mostly activators. 0.34% of 260,000 active. AID 1631; further: nearly all actives have a fitted effect of over 55% in size
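ATP formation by purified human PK-M2, quantified via coupled luciferase luminescence after 1 h at room temperature with 0.1 mM ADP and 0.5 mM PEP final.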
IL2 activator – activators of IL-2. IL-2 activation reporter assay, cell-based qHTS; stimulated with anti-CD3/CD4/CD28 beads; in transgenic mouse T cells. activation, % (series mostly up to about 46 µM). 0.065% of 360,000 active. AID 652025; in the data active means activation above about 50%; inconclusive means mostly about 30% to 49%
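Readout is EGFP and DsRed signal by fluorescent plate cytometry after 18 h at 37 degrees C. Transgenic mouse T cells (750/well) received compound for 60 min before bead stimulation (anti-CD3, anti-CD4, anti-CD28); memory T cells served as non-tolerant control.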
Vif-APOBEC3G blk – Vif-A3G binding inhibition. HeLa A3G-eYFP + Vif (tagged APOBEC3G with the HIV-1 protein that degrades it), YFP fluorescence, overnight. Potency, µM (series often up to 46.1 µM), actives largely listed as inhibitors. 0.076% of 410,000 active; further: nearly all actives have a fitted effect of over 60% in size
Target sequence (Q9HC16 whole entry, looked up): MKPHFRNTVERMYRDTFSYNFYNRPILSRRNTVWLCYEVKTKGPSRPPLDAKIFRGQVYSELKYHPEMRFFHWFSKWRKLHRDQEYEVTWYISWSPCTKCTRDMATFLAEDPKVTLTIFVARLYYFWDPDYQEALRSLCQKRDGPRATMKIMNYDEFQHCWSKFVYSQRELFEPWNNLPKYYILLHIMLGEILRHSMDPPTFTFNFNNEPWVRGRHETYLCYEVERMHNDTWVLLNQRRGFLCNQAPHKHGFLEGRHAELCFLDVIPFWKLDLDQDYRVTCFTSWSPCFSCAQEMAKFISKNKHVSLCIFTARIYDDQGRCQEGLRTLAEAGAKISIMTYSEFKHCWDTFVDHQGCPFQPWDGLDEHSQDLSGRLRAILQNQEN
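HeLa cells stably expressing Vif and C-terminally eYFP-tagged A3G, seeded overnight at 37 deg C, then exposed to compound by pintool overnight at 37 deg C. Rise in yellow fluorescence (Ex 488/Em 500-530, Acumen) marks blocked Vif-driven A3G degradation.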
Of the large screens only hits and unclear results are named; the others gave an inactive call. Unless noted, the call rests on the fitted dose curve; in most records, active means well fitted curve in the direction sought with a large enough effect; inconclusive means small, poorly fitted or top-dose-only effect, or another doubt; inactive means no such curve, though single readings can be large; an effect the other way counts as inactive or inconclusive.

CCOC(=O)c1cnc2ccccc2c1Nc1cccc(C(=O)O)c1	IL2 activator 79.7
COc1ccc(S(=O)(=O)NCc2c(-c3ccccc3)noc2C)c(OC)c1	PKM2 act 28.2µM
CCOc1cc(/C=C2/C(=O)ON=C2C)ccc1OCc1ccccc1F	PKM2 act 16µM
O=CNc1ccc2c3c(cccc13)-c1ccccc1-2	Vif-APOBEC3F blk inconclusive, Vif-APOBEC3G blk 12.6µM (no result: PKM2 act)
O=C(O)CCCCCN1C(=O)/C(=C\c2ccc(-c3ccc(Cl)cc3)o2)SC1=S	Vif-APOBEC3F blk inconclusive, PKM2 act 32µM
COc1ccc(CCNC(=O)Cc2c(C)c3cc4c(C(C)(C)C)coc4c(C)c3oc2=O)cc1OC	none (no result: PKM2 act, IL2 activator)
O=C(N/N=C/c1ccc([N+](=O)[O-])o1)c1cc2c(ccc3ccccc32)o1	Vif-APOBEC3F blk 7.94µM, Vif-APOBEC3G blk inconclusive
COCCCNC(=S)N/N=C/c1ccc(O)cc1	PKM2 act inconclusive
O=C(Nc1nnc(SCc2ccc(F)cc2)s1)C1CC(=O)N(Cc2ccccc2)C1 (stereo unspecified)	PKM2 act 13µM
CCOc1ccc(C(=O)N2CCN(c3cccc(C)c3C)CC2)cc1	PKM2 act 14µM
C=CCn1c(=O)/c(=C/c2ccc(O)cc2)s/c1=C(/C#N)c1nnc2n1CCCCC2	Vif-APOBEC3F blk inconclusive
Cc1cc(Br)cn2c(Cc3ccsc3)c(-c3ccc(F)cc3)nc12	none (no result: Vif-APOBEC3F blk, PKM2 act)
COc1ccc(C(=O)N(Cc2ccco2)Cc2cccs2)c(O)c1	none
COc1ccc(F)cc1C(=O)C1CCCN(Cc2ccc(Oc3ncccn3)cc2)C1 (stereo unspecified)	none
Cc1cc([N+](=O)[O-])ccc1-c1ccc(C2Nc3ccccc3C(=O)N2O)o1 (stereo unspecified)	PKM2 act 14µM
O=C(Nc1ccccc1)c1ccccc1NC(=O)C1CCCCC1	none
Clc1cccc[n+]1CCCCCC[n+]1ccccc1Cl	none (no result: Vif-APOBEC3F blk, PKM2 act, IL2 activator)
CC(=O)c1ccc(N2CCN(C(=O)NCc3noc4ccc(C)cc34)CC2)cc1	none (no result: PKM2 act, IL2 activator)
CSc1nnc(N2C(=O)C(O)=C(C(=O)c3ccco3)C2c2ccccc2F)s1 (stereo unspecified)	none (no result: PKM2 act)
CCOc1cc(/C=C2/C(=O)ON=C2C)ccc1OCc1ccccc1	none
CC[n+]1c(/C=C/c2c[nH]c3ccccc23)ccc2cc(C)ccc21	IL2 activator 68, Vif-APOBEC3G blk inconclusive
COc1ccc2c(C)cc(SCC(=O)NC3CCCCC3)nc2c1	Vif-APOBEC3F blk inconclusive (no result: PKM2 act)
Cn1c2ccccc2c2cnn(CC(=O)Nc3cccc(F)c3)c(=O)c21	none
Cc1cccc(Cc2c(C)nc3nc(SCC(=O)NCc4ccccc4)nn3c2C)c1	Vif-APOBEC3G blk inconclusive (no result: PKM2 act, IL2 activator)
O=C(Cn1ncc2c3ccccc3n(Cc3ccccc3F)c2c1=O)N1CCCCC1	none (no result: PKM2 act, IL2 activator)
O=C(O)CCCN1C(=O)/C(=C/c2ccc(-c3nc4ccccc4s3)o2)SC1=S	none
O=C(NC1CCCC1)C(c1ccncc1)N(Cc1ccccc1)C(=O)c1ccc(-c2ccccc2)[nH]1 (stereo unspecified)	none
CCN(CC)C(=O)c1ccc(/C=C/c2c[nH]c3ccccc23)[n+](C)c1	Vif-APOBEC3F blk 13µM, IL2 activator 79, Vif-APOBEC3G blk inconclusive
Cn1c(CSc2nnc(SCc3ccccc3)s2)nc2ccccc21	PKM2 act 18µM
C=C1C(=O)CC2=C1[C@](Cc1ccc(F)cc1)(C(=O)OC)N(C(=O)c1ccccc1)C2	none (no result: Vif-APOBEC3F blk, PKM2 act, Vif-APOBEC3G blk)
COc1cc2c(cc1OC)/C(=C/C(=O)N1CCOCC1)NC(C)(C)C2	PKM2 act 25µM
N#C/C(=C\N1CCN(Cc2ccc3c(c2)OCO3)CC1)c1nc2ccccc2s1	Vif-APOBEC3F blk 28.2µM, Vif-APOBEC3G blk inconclusive
C=CCn1c(=O)/c(=C/c2cc(OC)c(OC)c(OC)c2)s/c1=C(/C#N)c1nc2ccccc2n1C	Vif-APOBEC3F blk 22.4µM
CN(C)/[N+]([O-])=N/Oc1ccc([N+](=O)[O-])cc1[N+](=O)[O-]	none (no result: Vif-APOBEC3F blk, PKM2 act, IL2 activator)
Nc1c(C(=O)O)sc2nc(-c3ccc(F)cc3)cc(-c3ccccc3)c12	Vif-APOBEC3F blk 11.2µM
COc1ccc(C(=O)/C=C/C(=O)N(CC(=O)NC2CCCCC2)Cc2ccc(F)cc2)c(O)c1	PKM2 act 7.94µM
COc1ccc(-n2nnnc2C(c2cc3ccccc3o2)N2CCN(C/C=C/c3ccccc3)CC2)cc1 (stereo unspecified)	none (no result: Vif-APOBEC3F blk, PKM2 act)
CCOC(=O)CCc1ccc(NC(=O)/C=C/c2ccc([N+](=O)[O-])o2)cc1	Vif-APOBEC3F blk 11µM, Vif-APOBEC3G blk 7.9µM (no result: PKM2 act)
CCOC(=O)c1c(C)[nH]c(C(=O)OC(C(=O)N(C)C)c2ccccc2)c1C (stereo unspecified)	none (no result: Vif-APOBEC3F blk, PKM2 act, IL2 activator)
CCOC(=O)N1CCN(/C=C(\C#N)c2nc3ccccc3s2)CC1	Vif-APOBEC3F blk 25.1µM, Vif-APOBEC3G blk 22.4µM
NNC(=O)c1ccc(C(=O)N(c2ccccc2)c2ccccc2)cc1	none (no result: Vif-APOBEC3F blk, PKM2 act, IL2 activator)
Cc1ccc(/C=C/C(=O)Nc2ccc([N+](=O)[O-])cc2)o1	none
Cc1ccc(CNC(=O)CSc2ncc3c(n2)-c2cc(Cl)ccc2N(C)S3(=O)=O)cc1	none (no result: PKM2 act, IL2 activator)
Cn1cccc1/C=C1\SC(=O)N(c2ccccc2)C1=O	IL2 activator 250
COc1ccc(N=Cc2c(O)n(-c3ccc(OC)cc3)c(=O)c3ccccc23)cc1	Vif-APOBEC3F blk 11.2µM
COC(=O)C1=C(C)N(C(C)C)C(=O)C1(NC(=O)c1ccccc1OC)C(F)(F)F (stereo unspecified)	none (no result: PKM2 act, IL2 activator)
CC(C)(C)NC(=O)C(c1ccncc1)N(Cc1ccc(F)cc1)C(=O)c1ccc(-c2ccccc2)[nH]1 (stereo unspecified)	PKM2 act 28.2µM
O=C(Cc1ccccc1)N/N=C/c1ccc(-c2ccc([N+](=O)[O-])cc2)o1	Vif-APOBEC3F blk inconclusive, Vif-APOBEC3G blk 7.9µM
CC(=O)Nc1sc(/C(C#N)=C\c2cccc(Cl)c2)nc1-c1ccc(C)cc1	Vif-APOBEC3F blk 10µM, Vif-APOBEC3G blk 3.98µM
O=c1c2ccccc2nc(/C=C/c2ccc([N+](=O)[O-])o2)n1CCCO	Vif-APOBEC3F blk 22µM, Vif-APOBEC3G blk inconclusive
CCOC(=O)CC(=O)CSc1nc2ccc(C)cc2cc1C#N	none
CCN1/C(=C/c2ccc3cc(C)ccc3[n+]2CC)Sc2cc(C)ccc21	Vif-APOBEC3F blk inconclusive
C(/Oc1ccccc1)=C1\Nn2c(nnc2-c2cc(-c3ccccc3)n[nH]2)S1	none (no result: Vif-APOBEC3F blk, PKM2 act, IL2 activator)
CCc1nn(CC(=O)NCCN(CC(C)C)CC(C)C)c(=O)c2cc3sc(C)cc3n12	none (no result: PKM2 act, IL2 activator)
COc1cccc(-c2csc3nc[nH]c(=O)c23)c1	PKM2 act 28µM
COc1ccc2c(C)cc(SCC(=O)N(C)C3CCS(=O)(=O)C3)nc2c1 (stereo unspecified)	Vif-APOBEC3F blk 11µM, Vif-APOBEC3G blk inconclusive
Cc1ccc(C)c(NC(=O)CSc2ncc3c(n2)-c2ccc(Cl)cc2N(C)S3(=O)=O)c1	Vif-APOBEC3F blk inconclusive (no result: PKM2 act, IL2 activator)
CCSc1nnc(-c2sc3nnc(-c4ccccc4)c(-c4ccccc4)c3c2N)o1	Vif-APOBEC3F blk 13µM, Vif-APOBEC3G blk 3.2µM
CCOC(=O)/C=C1\NC(C)(C)Cc2cc(OC)c(OC)cc21	none (no result: Vif-APOBEC3F blk)
Cc1cc(C2=CC(C)(c3cc(C)oc3C)Nc3nc(C(F)(F)F)nn32)c(C)o1 (stereo unspecified)	PKM2 act 22µM (no result: Vif-APOBEC3F blk, IL2 activator, Vif-APOBEC3G blk)
